A short description of assay [1]: optical density shifts of acrAB sulA E. coli – strain DRC41, OD650, 48 h, E. coli filamentation inducer project, primary screen (AID 1152).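 Also: E. coli MC1000 strain DRC41 lacking acrAB efflux pump and sulA.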 The settings on record: higher = more signal, called active from +8 up or from −8 down.
A short description of assay [2]: probe aLefty1 binding on compound microarray – biochemical, small-molecule microarray, 635/667 nm fluorescence, primary screen (AID 1153).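 Also: score merges spot fluorescence with signal-to-noise ratio from the scanned slide images.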 The settings on record: higher = more signal.
A short description of assay [3]: plasmodial surface anion channel blockers, osmotic lysis – cell-based, P. falciparum Indochina, OD700, 1 h, primary screen (AID 1154). The settings on record: P. falciparum Indochina infected RBC osmotic lysis, higher = more signal, called active from +8 up or from −8 down.
A short description of assay [4]: plasmodial surface anion channel blockers, osmotic lysis – cell-based, P. falciparum Indochina, OD700, 2 h, primary screen (AID 1155).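 Also: lysis reports solute entry through the parasite surface anion channel PSAC.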 The settings on record: P. falciparum Indochina infected erythrocytes, higher = more signal, called active from +8 up or from −8 down.
A short description of assay [5]: changes in parasitized red cell lysis, either direction – P. falciparum Indochina, OD700, 3 h, PSAC antagonist project, primary screen (AID 1156). The settings on record: P. falciparum-infected erythrocytes, osmotic lysis, higher = more signal, called active from +8 up or from −8 down.
Assay [6] is described as follows: plasmodial surface anion channel blockers, osmotic lysis – cell-based, P. falciparum Indochina, OD700, 18 h, primary screen (AID 1157). The settings on record: P. falciparum Indochina infected erythrocytes, osmotic lysis OD700, 18 h; higher = more signal, called active from +8 up or from −8 down.
Assay [7] can be described thus: S6 kinase pathway phospho-S6 level changes – cell-based, A549, cytoblot, luminescence, serum-stimulated, primary screen (AID 1158).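 Also: serum-stimulated A549 lung adenocarcinoma cells; signal is phosphorylated S6 detected by cytoblot immunostaining with HRP secondary.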 The settings on record: 5 h, higher = more signal.
For assay [8], the target named is NADPH oxidase 2 (Homo sapiens) (UniProt P04839). The assay can be described thus: compounds shifting NOX2 Amplex Red fluorescence – cell-based, HEK293-NOX2, PMA-stimulated, NOX inhibitor project, primary screen (AID 1159). Also: test concentration not given here. The settings on record: 45 min, higher = more signal, called active from +8 up or from −8 down.
For assay [9], the target named is NADPH oxidase 4 (Homo sapiens) (UniProt Q9NPH5). The experiment in a line: compounds shifting NOX4 Amplex Red fluorescence – cell-based, HEK293-NOX4, tetracycline-induced, NOX inhibitor project, primary screen (AID 1160). The settings on record: HEK293-NOX4, Amplex Red H2O2 fluorescence, 45 min; higher = more signal, called active from +8 up or from −8 down.
The target in assay [10] is NADPH oxidase 5 (Homo sapiens) (UniProt Q96PH1). The assay can be described thus: compounds shifting NOX5 Amplex Red fluorescence – cell-based, HEK293-NOX5, NOX inhibitor project, primary screen (AID 1161). The settings on record: HEK293-NOX5, ionomycin, 45 min, higher = more signal.
Assay [11] can be described thus: compound effects on lung adenocarcinoma cell viability – A549, calcein-AM fluorescence, 48 h, basal, profiling panel (AID 1162). Also: test concentration not given here. The settings on record: higher = more signal.
Assay [12] is described as follows: compound effects on differentiated 3T3-L1 adipocyte viability – cell-based, 3T3-L1 adipocytes, calcein-AM fluorescence, 48 h, basal, profiling panel (AID 1163). Also: test concentration not given here. The settings on record: 3T3-L1 adipocytes viability, higher = more signal.
A short description of assay [13]: compound effects on hepatocellular carcinoma cell viability – HepG2, calcein-AM fluorescence, 48 h, basal, profiling panel (AID 1164). Also: test concentration not given here. The settings on record: higher = more signal.
Assay [14] is described as follows: compound effects on multiple myeloma cell viability – MM1S, calcein-AM fluorescence, 48 h, basal, profiling panel (AID 1165).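 Also: viability of MM1S multiple myeloma cells under basal unstimulated conditions; test concentration not given here.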 The settings on record: higher = more signal.
Assay [15] in a line: calcein-AM signal in unstimulated myeloma cells – cell-based, calcein-AM fluorescence, 48 h, PK04 Diversity Set, profiling panel (AID 1166).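 Also: cells grown under basal conditions without added stimulus; test concentration not given here.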 The settings on record: RPMI8226 myeloma viability, higher = more signal.
Assay [16] can be described thus: JC-1 mitochondrial signal, unstimulated HepG2 cells – cell-based, JC-1 fluorescence, 24 h, 100 nL compound, profiling panel (AID 1167). Also: test concentration not given here. The settings on record: HepG2 mitochondrial potential, higher = more signal.
The nature of assay [17]: JC-1 mitochondrial signal, unstimulated adipocytes – cell-based, JC-1 fluorescence, 3T3-L1 adipocytes, 24 h, 100 nL compound, profiling panel (AID 1168). Also: test concentration not given here. The settings on record: JC-1 mitochondrial fluorescence, higher = more signal, called active from +8 up or from −8 down.
The nature of assay [18]: JC-1 mitochondrial signal, unstimulated myeloma cells – cell-based, JC-1 fluorescence, RPMI8226, 24 h, 100 nL compound, profiling panel (AID 1169). Also: test concentration not given here. The settings on record: JC-1 mitochondrial potential fluorescence, higher = more signal.
Assay [19] is described as follows: JC-1 mitochondrial signal, unstimulated MM1S myeloma – cell-based, JC-1 fluorescence, 24 h, 100 nL compound, profiling panel (AID 1170). Also: test concentration not given here. The settings on record: MM1S mitochondrial potential, higher = more signal.
Assay [20] is described as follows: resazurin metabolic signal in A549 cells – cell-based, resazurin fluorescence, 24 h, PK04 Diversity Set, profiling panel (AID 1171). Also: test concentration not given here. The settings on record: A549 viability, higher = more signal, called active from +8 up or from −8 down. For orientation: Resazurin is reduced to fluorescent resorufin, in cell work by metabolically active cells.

Activity calls are given as the source filed them.

Here are results for four compounds from PubChem BioAssay.

Chain of NADPH oxidase 2 (Homo sapiens) (P04839 whole entry, looked up): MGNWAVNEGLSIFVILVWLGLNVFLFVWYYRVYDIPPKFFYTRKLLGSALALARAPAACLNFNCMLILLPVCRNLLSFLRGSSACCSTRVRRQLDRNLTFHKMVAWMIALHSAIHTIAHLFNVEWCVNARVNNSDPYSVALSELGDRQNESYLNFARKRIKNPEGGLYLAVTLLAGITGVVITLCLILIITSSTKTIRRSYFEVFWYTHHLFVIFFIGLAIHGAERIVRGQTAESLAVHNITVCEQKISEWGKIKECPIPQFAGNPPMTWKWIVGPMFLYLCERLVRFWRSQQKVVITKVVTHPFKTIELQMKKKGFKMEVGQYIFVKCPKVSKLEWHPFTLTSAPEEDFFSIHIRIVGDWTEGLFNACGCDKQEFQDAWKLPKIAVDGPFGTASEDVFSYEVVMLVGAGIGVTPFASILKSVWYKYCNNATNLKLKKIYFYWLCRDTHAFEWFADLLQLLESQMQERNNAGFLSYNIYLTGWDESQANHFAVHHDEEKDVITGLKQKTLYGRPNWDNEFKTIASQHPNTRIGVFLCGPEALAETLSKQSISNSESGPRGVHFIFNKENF
Chain of NADPH oxidase 5 (Homo sapiens) (Q96PH1 whole entry, looked up): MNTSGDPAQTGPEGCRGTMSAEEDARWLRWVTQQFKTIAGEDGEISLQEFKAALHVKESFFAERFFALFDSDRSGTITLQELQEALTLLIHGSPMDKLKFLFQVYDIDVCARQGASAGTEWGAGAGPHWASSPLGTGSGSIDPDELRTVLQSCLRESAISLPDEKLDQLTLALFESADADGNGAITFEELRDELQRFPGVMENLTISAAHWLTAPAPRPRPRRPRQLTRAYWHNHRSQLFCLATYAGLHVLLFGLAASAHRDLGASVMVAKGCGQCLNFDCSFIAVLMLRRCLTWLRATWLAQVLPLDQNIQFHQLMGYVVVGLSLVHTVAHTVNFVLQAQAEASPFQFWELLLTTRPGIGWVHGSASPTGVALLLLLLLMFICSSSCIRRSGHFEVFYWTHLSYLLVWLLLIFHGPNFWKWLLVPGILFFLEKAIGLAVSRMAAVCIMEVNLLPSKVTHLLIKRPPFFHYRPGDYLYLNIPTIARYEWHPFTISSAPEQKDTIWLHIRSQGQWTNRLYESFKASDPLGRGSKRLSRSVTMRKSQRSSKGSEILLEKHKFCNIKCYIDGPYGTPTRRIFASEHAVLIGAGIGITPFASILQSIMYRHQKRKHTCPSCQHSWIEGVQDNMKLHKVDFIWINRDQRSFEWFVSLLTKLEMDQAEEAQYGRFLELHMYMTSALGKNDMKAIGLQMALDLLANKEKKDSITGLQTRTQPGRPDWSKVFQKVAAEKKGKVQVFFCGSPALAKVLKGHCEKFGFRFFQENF
Chain of NADPH oxidase 4 (Homo sapiens) (Q9NPH5 whole entry, looked up): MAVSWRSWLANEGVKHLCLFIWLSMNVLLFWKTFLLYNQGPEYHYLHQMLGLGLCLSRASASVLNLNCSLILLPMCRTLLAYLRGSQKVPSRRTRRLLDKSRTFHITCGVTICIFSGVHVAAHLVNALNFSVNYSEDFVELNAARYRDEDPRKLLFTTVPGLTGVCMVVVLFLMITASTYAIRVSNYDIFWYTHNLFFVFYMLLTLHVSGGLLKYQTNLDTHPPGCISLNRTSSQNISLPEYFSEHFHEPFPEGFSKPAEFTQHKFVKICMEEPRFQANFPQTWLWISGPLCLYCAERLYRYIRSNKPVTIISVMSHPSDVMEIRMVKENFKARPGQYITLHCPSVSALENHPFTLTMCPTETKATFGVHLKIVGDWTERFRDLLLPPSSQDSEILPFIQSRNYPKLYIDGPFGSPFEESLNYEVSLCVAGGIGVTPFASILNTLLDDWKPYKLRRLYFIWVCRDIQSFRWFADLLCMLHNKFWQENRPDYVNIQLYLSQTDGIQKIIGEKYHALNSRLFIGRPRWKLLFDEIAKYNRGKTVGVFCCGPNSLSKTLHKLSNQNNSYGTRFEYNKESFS

As for `CC(CCC(=O)OC[C@H]1O[C@H](C#Cc2ccccc2)C=C[C@@H]1Oc1ccc(C)cc1)=NO[C@@H](C)c1cn([C@H](CO)Cc2ccccc2)nn1`, the z-score in assay [1] was -0.913 (inactive); in assay [3] it was 10.5 (active); in assay [4], 0.542 (inactive); in assay [5], 1.78 (inactive); in assay [6], -1.05 (inactive); in assay [7], 0.672. Also, the z-score in [8] is -1.54 (inactive); in assay [9] it was -0.298 (inactive); in [10], -0.428; in assay [11] it was -0.487; in assay [12] it was 0.725; in assay [13] it was -0.982. In addition, the z-score in [14] is -0.622; in [15], -2.17; in assay [16], 0.453; in [17], -0.346 (inactive); in assay [18], 0.496; in [19], -0.0262. Also, the z-score in assay [20] is 0.555 (inactive). This compound also registered a composite z-score in assay [2] of -0.247.
For the compound `COc1ccc([Si](C)(C)[C@H]2[C@H](CCO)O[C@@]3(C(=O)N(Cc4cccc(NC(=O)[C@H](C)O)c4)c4ccccc43)[C@@H]2C)cc1`, the z-score in assay [1] is 0.868 (inactive); in assay [3] it was 19.7 (active); in assay [4], 5.46 (inactive); in assay [5], 0.334 (inactive); in assay [6], 1.8 (inactive); in assay [7], 0.993. Further, the z-score in [8] was -4.7 (inactive); in assay [9] it was 0.621 (inactive); in assay [10], -1.31; in assay [11] it was -2.82; in [12] it was -0.401; in assay [13], -4.52. Further, the z-score was -2.63 in assay [14]; -4.36 in assay [15]; -2.89 in assay [16]; 1.46 (inactive) in assay [17]; -1.02 in assay [18]; -2.35 in [19]. Moreover, the z-score in [20] is -4.28 (inactive). In assay [2], this compound yielded a composite z-score of 0.19.
For `O=C1O[C@@H](c2ccccc2)[C@@H](c2ccccc2)N2[C@@H](c3ccc(OCCO)cc3)[C@]3(C(=O)Nc4ccccc43)[C@@H](C(=O)N3CCN(c4ncccn4)CC3)[C@H]12`, the z-score was 0.777 (inactive) in assay [1]; 17.4 (active) in [3]; 3.91 (inactive) in assay [4]; 2.06 (inactive) in [5]; 1.28 (inactive) in [6]; -0.183 in [7]. Moreover, the z-score in [8] was 1.09 (inactive); in [9], 0.368 (inactive); in [10], 1; in assay [11], -0.47; in assay [12] it was -0.888; in assay [13], 0.834. For the same compound, the z-score in assay [14] is -0.138; in assay [15], 0.229; in [16], -0.679; in assay [17] it was 0.339 (inactive); in assay [18], -0.842; in [19] it was -0.779. In addition, the z-score in assay [20] was 0.42 (inactive). Besides, the composite z-score in assay [2] is -0.0347.
Turning to `CO[C@H]1COC(=O)[C@H](C)NC(=O)[C@@H](C)COC(=O)CC=C[C@@H]1C`, the z-score in [1] was 0.66 (inactive); in [3], 0.945 (inactive); in assay [4], 0.54 (inactive); in [5], 0.795 (inactive); in assay [6], 0.465 (inactive); in assay [7] it was 0.0768. In addition, the z-score was -0.835 (inactive) in assay [8]; 0.412 (inactive) in assay [9]; 0.193 in assay [10]; -0.0101 in assay [11]; 0.0176 in assay [12]; -0.368 in assay [13]. Besides, the z-score in [14] was -0.303; in [15] it was 0.693; in assay [16] it was -0.176; in assay [17], -1.32 (inactive); in assay [18] it was -0.282; in assay [19], -0.863. Besides, the z-score in assay [20] was -0.162 (inactive). Further, in [2], the composite z-score was -0.251.
